Reference: PubChem BioAssay (NCATS)
Several values for one entry are separate records, joined by “and”; a condition that tells them apart may be missing. Equal values may be shown once. Records with an inconclusive call do not appear. Activity calls are given as the source filed them. The call rests on the fitted dose curve; in most records, active means well fitted cell-killing curve with a large enough effect; inconclusive means small, poorly fitted or top-dose-only effect; inactive means flat fitted curve, though single readings scatter.
On the % scale 0 is the no-effect control and ±100 the full control effect.

Assay: Cellular viability qHTS for adrenocortical cancer (ACC) cell line SW-13 (AID 1963989); further: nearly all actives have a fitted effect of over 65% in size;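 on activity (max response): cells grown in serum-free medium with ITS supplement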
Settings: SW-13 ACC cells viability, CellTiter-Glo, 48 h; activity (max response): hits give low values
From the text: PI: Naris Nilubol, MD Surgical Oncology Program, National Cancer Institute (NCI) National Institute of Health (NIH), Bethesda, Maryland Adrenocortical cancer (ACC) is a rare malignancy with poor survival outcomes and few treatment options. Currently, mitotane is the only FDA-approved therapy for ACC. Although adjuvant radiation therapy is rarely utilized, it has the potential to improve survival in select cases. Through a quantitative high-throughput drug screen (qHTS), we identified auranofin (AF), a thioredoxin reductase (TXNRD) inhibitor, as a promising candidate drug. This study aims to evaluate whether AF can enhance the efficacy of radiation therapy in the treatment of ACC. Two human ACC cell lines, SW-13 and NCI-H295R, were screened using the National Center for Advancing Translational Sciences (NCATS) Pharmaceutical Collection (NPC) and the Mechanism Interrogation PlatE (MIPE) library (~4,991 compounds). CellTiter-Glo (Cat # G7570, Promega, Madison, WI) was utilized to measure cell viability. Described herein are the results of the corresponding viability assay.
PROTOCOL TABLE (as described by Inglese J, Shamu CE and Guy RK. 2007) SEQUENCE No. (e.g., 1, 2, 3, etc.); […] (e.g., Cells, Incubation, Reagent, etc.); VALUE; DESCRIPTION. 1; Cells; 5 uL; white, solid-bottom, 1536-well tissue-culture treated plates. 2; Time; overnight culture at 37C with 5% CO2. 3; Compounds and control; 23 nL; Kalypsis pin tool (Wako USA) equipped with a 1536-well pin head to transfer to the assay plates. 4; Time; 48 hours; 37C with 5% CO2. 5; Reagent; 4 uL; CellTiter-Glo luminescent substrate mix. 6; Time; 20 min at room temperature. 7; Detection; Luminescence; ViewLux plate reader NOTES (numbers refer to Sequence numbers above) 1. SW13 cells were harvested from a T175 flask and resuspended in ITS-supplemented DMEM serum-free medium at a concentration of 300 000 cells/mL. Then 5 uL of resuspended cells were dispensed into each well of white, solid-bottom, 1536-well tissue-culture-treated plates using a multidrop combi dispenser. The plates were covered with stainless steel gasket lids. 2-3. The plates were cultured overnight at 37C with 5% CO2. Twenty-three nL of compounds (eight selected concentrations from the NPC / MIPE) or positive control (10 mM stock of bortezomib) in DMSO was transferred to each well of the assay plate using a pin tool (Kalypsys, San Diego, CA, USA). The final concentration of the compounds in the 5 uL assay volume ranged from 0.5 nM to 46 uM. 4-6. After 48 hours of incubation at 37C and 5% CO2, 4 uL of CellTilter-Glo luminescent substrate mix (Promega, Madison, WI, USA) was added to each well. Then the plates were incubated for 20 minutes at room temperature. 7. After incubation, luminescence was measured using a ViewLux plate reader (PerkinElmer, Waltham, MA, USA) with a clear filter was used to measure the number of metabolically competent cells. To determine compound activity in the qHTS assay, the titration-response data for each sample was plotted and modeled by a four-parameter logistic fit yielding IC50 and efficacy (maximal response) values. […] REFERENCES: Inglese J, Shamu CE and Guy RK, Reporting data from high throughput screening of small molecule libraries, Nature Chemical Biology, 2007, 3(8): 438-441. doi.org/10.1038/nchembio0807-438.
In the case of `C[C@@H]1CC[C@H]2[C@@H](C)C(=O)O[C@@H]3O[C@@]4(C)CC[C@@H]1[C@]32OO4`, the activity (max response) is reported as -4.33% (inactive) and -19.2% (inactive).
In the case of `Nc1nc(N)nc(NC2CC2)n1`, the activity (max response) is reported as -6.71% (inactive).
In the case of `Cc1ccc2c(c1)C1CN(C)CCC1N2` (stereo not given), the activity (max response) is reported as -4.86% (inactive).
In the case of `COc1ccc(C(=O)N2CCCC2=O)cc1`, the activity (max response) is reported as -6.45% (inactive) and 13% (inactive).
With `C[C@H]1C(=O)O[C@@H]2CCN3CC=C(COC(=O)[C@](C)(O)[C@]1(C)O)[C@H]23` the activity (max response) was -4.54% (inactive).
For `NC1=NC(=O)N2CC12` (stereo not given), the activity (max response) was -7.87% (inactive).
For `OCCOc1ccccc1`, the activity (max response) was 8.17% (inactive).
In the case of `C/C(O)=C(\C#N)C(=O)Nc1cc(Br)ccc1Br`, the activity (max response) is reported as -6.51% (inactive).
For `CCN[C@@H](C)Cc1cccc(C(F)(F)F)c1`, the activity (max response) was -3.94% (inactive).
With `O=C(CBr)Nc1ccc(Cl)cc1C(=O)c1ccccc1F` the activity (max response) was -3.92% (inactive).
For `Fc1ccc(C(OCCN2CCN(CCCc3ccccc3)CC2)c2ccc(F)cc2)cc1`, the Potency was 5.8 µM (active) and 14.1 µM (active).
With `c1ccc2c(CN3CCNCC3)cccc2c1` the activity (max response) was 3.38% (inactive).
With `Nc1ccc(Cl)cc1C(=O)c1ccccc1F` the activity (max response) was -12.6% (inactive).
For `N[C@@H](Cc1ccc(Oc2cc(I)c(O)c(I)c2)c(I)c1)C(=O)O`, the activity (max response) was 2.16% (inactive).
For `Clc1cccc(SC2CCNCC2)n1`, the activity (max response) was 3.75% (inactive).
In the case of `NC(=O)[C@@H](CC1CC1)[C@@H](CCC(F)(F)F)C(=O)N[C@H]1N=C(c2ccccc2)c2cccc(F)c2NC1=O`, the activity (max response) is reported as -14.1% (inactive).
With `CCOP(=O)(NC(C)C)Oc1ccc(SC)c(C)c1` (stereo not given) the activity (max response) was -12.8% (inactive).
For `CCCOC(=O)c1cncn1C(C)c1ccccc1` (stereo not given), the activity (max response) was 12% (inactive).
In the case of `CCOCCOC(C)=O`, the activity (max response) is reported as 7.41% (inactive).
For `CC(C)=C[C@@H]1[C@@H](C(=O)OCc2coc(Cc3ccccc3)c2)C1(C)C`, the activity (max response) was -18.7% (inactive).
For `C#CC1(O)CCC2C3CCC4=CC(=O)CCC4(C)C3CCC21C` (stereo not given), the activity (max response) was 9.7% (inactive).
With `CCC1(c2cccc(O)c2)CCCCN(C)C1` (stereo not given) the activity (max response) was -10.4% (inactive).
For `[N-]=[N+]=CC(=O)OC[C@H](N)C(=O)O`, the activity (max response) was -8.61% (inactive).
In the case of `Cc1cc(SCc2sc(-c3ccc(C(F)(F)F)c(F)c3)nc2C)ccc1OCC(=O)O`, the activity (max response) is reported as -20.9% (inactive).
In the case of `c1ccc(C2CC2)c(OCC2=NCCN2)c1`, the activity (max response) is reported as -5.68% (inactive).
For `C=C(C)[C@@H]1CCC(C)=C[C@H]1c1c(O)cc(CCCCC)cc1O`, the Potency was 31600 nM (active).
For `CCCOC(=O)Cc1ccc(OCC(=O)N(CC)CC)c(OC)c1`, the activity (max response) was 10.7% (inactive).
With `OC(O)C(Cl)(Cl)Cl` the activity (max response) was 12.7% (inactive).
With `CCC1(CCC(C)C)C(=O)NC(=O)NC1=O` the activity (max response) was 0.531% (inactive).
In the case of `CC(C)(C)NCC(O)c1ccccc1Cl` (stereo not given), the activity (max response) is reported as 3.76% (inactive).
In the case of `NN=C(N)N`, the activity (max response) is reported as 12.8% (inactive).
For `CC1Sc2c(C(=O)O)c(=O)c3cc(F)c(N4CCNCC4)cc3n21` (stereo not given), the activity (max response) was 7.63% (inactive).
For `CC(C)[C@]12O[C@H]1[C@@H]1O[C@]13[C@]1(O[C@H]1C[C@H]1C4=C(CC[C@@]13C)C(=O)OC4)[C@@H]2O`, the Potency was 251 nM (active).
With `Oc1ccc([C@H]2CNCc3c2ccc(O)c3O)cc1O` the activity (max response) was -10.4% (inactive).
With `CC(=O)C1CCOC1=O` (stereo not given) the activity (max response) was 9.4% (inactive).
For `CC(C)(C)C(O)C(Oc1ccc(Cl)cc1)n1cncn1` (stereo not given), the activity (max response) was -16.3% (inactive).
In the case of `CC(=O)OC[C@H]1O[C@@H]([S-])[C@H](OC(C)=O)[C@@H](OC(C)=O)[C@@H]1OC(C)=O.CC[PH+](CC)CC.[Au]`, the Potency is reported as 708 nM (active).
For `COc1ccccc1N1CCNCC1`, the activity (max response) was -19.4% (inactive).
With `CC(C)CC(N(C)C)C1(c2ccc(Cl)cc2)CCC1` (stereo not given) the activity (max response) was -12.4% (inactive).
In the case of `CC(C(O)c1ccccc1)N(C)C/C=C/c1ccccc1` (stereo not given), the activity (max response) is reported as -14.5% (inactive).
